Of roughly 7,900 targets only a part is listed; those with a hit were picked by preference. About 0.6% of all pairs of compound and target were hits. Unmarked numbers belong to inactive results.

Sequence of UniProt P61024 (P61024 whole entry, looked up): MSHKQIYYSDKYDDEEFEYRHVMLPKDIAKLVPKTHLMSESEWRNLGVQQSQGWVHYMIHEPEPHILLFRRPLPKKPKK
Sequence of UniProt Q9Y3X0 (Q9Y3X0 whole entry, looked up): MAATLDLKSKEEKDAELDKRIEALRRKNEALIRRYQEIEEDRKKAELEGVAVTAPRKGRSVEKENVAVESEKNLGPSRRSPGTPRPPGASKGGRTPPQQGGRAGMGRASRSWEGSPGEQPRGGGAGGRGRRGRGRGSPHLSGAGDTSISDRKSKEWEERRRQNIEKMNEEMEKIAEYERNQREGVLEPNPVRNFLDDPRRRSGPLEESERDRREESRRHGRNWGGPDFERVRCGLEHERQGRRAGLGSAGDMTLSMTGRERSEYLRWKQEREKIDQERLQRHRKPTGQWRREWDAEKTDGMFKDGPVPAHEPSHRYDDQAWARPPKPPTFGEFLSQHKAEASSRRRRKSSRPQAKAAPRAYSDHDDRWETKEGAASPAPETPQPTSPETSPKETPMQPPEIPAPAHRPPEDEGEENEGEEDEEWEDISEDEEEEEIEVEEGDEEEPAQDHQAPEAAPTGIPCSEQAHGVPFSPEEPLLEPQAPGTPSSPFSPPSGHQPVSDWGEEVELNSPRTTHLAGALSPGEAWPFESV
Sequence of UniProt Q96KA5 (Q96KA5 whole entry, looked up): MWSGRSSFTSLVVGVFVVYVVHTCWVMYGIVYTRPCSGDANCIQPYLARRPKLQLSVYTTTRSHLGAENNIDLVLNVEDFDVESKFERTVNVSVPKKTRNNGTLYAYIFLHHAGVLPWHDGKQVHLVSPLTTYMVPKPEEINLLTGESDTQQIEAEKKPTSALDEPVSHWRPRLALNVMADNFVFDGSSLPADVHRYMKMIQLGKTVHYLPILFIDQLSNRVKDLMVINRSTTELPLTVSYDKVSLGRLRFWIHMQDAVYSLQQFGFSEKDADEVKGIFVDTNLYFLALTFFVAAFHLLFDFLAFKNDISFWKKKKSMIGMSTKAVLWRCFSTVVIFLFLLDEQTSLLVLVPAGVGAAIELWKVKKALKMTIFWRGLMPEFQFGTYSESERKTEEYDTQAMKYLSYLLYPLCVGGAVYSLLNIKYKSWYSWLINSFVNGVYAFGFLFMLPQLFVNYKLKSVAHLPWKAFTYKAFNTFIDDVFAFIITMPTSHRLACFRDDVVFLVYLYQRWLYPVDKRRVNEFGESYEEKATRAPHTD
Sequence of UniProt P30305 (P30305 whole entry, looked up): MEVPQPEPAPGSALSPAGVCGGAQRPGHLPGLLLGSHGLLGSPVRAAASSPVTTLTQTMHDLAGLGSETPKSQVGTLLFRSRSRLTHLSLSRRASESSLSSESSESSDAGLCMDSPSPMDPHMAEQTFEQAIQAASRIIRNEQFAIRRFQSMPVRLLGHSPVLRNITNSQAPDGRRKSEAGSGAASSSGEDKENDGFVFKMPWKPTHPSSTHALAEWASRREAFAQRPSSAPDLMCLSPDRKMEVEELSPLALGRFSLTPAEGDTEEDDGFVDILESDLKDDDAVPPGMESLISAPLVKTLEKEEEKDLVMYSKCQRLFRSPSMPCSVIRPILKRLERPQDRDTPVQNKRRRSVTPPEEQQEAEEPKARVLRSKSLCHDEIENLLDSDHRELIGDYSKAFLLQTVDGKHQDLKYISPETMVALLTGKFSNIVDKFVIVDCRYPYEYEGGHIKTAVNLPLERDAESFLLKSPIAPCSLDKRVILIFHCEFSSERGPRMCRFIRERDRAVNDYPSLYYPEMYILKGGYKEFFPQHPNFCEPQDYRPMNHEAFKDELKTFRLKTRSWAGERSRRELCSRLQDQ
Sequence of UniProt Q86X83 (Q86X83 whole entry, looked up): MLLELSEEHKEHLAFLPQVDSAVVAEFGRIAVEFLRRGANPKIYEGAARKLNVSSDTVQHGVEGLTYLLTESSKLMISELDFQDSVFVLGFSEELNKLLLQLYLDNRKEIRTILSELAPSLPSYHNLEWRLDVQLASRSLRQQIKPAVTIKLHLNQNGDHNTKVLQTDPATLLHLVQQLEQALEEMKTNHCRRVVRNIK
Sequence of UniProt P12277 (P12277 whole entry, looked up): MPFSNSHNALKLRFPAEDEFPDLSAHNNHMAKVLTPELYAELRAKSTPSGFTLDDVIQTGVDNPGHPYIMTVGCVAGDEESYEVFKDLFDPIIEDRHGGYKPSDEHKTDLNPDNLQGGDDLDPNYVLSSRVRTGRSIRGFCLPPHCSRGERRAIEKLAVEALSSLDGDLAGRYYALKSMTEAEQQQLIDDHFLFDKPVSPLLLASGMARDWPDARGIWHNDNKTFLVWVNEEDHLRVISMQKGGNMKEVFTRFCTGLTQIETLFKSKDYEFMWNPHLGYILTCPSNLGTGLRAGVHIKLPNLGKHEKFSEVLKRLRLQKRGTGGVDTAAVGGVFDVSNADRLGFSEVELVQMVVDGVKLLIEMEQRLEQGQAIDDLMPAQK
Sequence of UniProt P42574 (P42574 whole entry, looked up): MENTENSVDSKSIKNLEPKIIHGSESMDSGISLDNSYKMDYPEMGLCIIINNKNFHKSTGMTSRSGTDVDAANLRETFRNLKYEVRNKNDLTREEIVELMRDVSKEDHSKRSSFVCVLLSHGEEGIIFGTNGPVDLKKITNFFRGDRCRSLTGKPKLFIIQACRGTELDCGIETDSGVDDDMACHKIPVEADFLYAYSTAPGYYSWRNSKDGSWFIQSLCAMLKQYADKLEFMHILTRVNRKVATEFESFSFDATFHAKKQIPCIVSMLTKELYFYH
Sequence of UniProt Q9HAW4 (Q9HAW4 whole entry, looked up): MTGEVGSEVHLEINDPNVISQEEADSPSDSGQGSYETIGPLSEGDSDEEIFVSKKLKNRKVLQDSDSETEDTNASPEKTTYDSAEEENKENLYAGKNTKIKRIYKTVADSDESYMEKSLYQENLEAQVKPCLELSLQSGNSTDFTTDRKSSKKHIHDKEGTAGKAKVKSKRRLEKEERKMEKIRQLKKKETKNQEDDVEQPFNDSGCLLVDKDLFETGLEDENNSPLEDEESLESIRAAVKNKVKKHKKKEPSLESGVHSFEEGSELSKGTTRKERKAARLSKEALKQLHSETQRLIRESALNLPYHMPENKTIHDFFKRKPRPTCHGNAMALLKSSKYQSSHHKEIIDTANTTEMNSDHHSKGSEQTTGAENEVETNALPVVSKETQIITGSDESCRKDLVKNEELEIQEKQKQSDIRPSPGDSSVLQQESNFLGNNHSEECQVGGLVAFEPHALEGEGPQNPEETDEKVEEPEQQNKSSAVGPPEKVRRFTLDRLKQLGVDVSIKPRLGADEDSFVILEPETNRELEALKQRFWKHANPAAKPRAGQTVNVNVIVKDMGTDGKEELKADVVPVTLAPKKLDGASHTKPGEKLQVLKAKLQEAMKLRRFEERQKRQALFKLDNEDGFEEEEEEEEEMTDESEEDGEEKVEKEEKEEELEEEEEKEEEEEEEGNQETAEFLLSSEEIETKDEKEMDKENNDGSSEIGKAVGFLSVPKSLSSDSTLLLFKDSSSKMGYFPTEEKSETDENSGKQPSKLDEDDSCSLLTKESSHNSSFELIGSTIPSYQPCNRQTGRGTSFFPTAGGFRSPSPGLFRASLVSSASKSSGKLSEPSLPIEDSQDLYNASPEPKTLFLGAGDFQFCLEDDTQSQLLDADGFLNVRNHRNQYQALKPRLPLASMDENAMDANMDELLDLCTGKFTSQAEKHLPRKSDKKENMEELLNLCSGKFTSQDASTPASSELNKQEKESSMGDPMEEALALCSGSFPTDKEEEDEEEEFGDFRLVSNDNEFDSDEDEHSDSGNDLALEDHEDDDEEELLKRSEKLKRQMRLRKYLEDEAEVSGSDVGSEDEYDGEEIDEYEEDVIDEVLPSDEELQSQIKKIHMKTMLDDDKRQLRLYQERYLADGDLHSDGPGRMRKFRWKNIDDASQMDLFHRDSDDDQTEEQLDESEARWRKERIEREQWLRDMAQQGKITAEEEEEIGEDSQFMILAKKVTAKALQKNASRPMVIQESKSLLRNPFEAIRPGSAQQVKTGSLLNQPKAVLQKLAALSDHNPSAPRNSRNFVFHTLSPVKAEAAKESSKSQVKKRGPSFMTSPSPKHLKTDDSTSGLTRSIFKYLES
Sequence of UniProt P00915 (P00915 whole entry, looked up): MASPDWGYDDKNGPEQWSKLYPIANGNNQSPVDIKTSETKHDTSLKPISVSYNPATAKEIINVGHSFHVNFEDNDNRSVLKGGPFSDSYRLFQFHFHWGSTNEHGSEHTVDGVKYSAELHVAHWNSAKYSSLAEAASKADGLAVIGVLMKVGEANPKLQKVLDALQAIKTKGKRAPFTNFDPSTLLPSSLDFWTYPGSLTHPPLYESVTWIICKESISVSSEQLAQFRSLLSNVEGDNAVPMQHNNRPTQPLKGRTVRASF
Sequence of UniProt P35790 (P35790 whole entry, looked up): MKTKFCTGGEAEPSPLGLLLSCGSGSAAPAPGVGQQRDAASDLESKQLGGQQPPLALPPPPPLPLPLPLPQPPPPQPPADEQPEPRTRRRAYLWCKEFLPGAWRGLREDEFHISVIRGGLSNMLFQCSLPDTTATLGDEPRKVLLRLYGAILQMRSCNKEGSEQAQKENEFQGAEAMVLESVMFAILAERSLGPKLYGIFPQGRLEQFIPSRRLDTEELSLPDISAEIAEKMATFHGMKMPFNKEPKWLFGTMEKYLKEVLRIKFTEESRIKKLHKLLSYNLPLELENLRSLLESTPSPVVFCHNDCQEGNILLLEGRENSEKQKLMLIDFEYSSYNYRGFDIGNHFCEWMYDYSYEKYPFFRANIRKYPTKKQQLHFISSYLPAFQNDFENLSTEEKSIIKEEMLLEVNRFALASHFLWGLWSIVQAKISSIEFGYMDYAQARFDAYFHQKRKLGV
Sequence of UniProt Q5RI15 (Q5RI15 whole entry, looked up): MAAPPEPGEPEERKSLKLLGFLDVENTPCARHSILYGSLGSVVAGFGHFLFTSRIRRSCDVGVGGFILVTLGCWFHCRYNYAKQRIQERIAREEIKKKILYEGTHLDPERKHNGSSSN
Sequence of UniProt Q5JTJ3 (Q5JTJ3 whole entry, looked up): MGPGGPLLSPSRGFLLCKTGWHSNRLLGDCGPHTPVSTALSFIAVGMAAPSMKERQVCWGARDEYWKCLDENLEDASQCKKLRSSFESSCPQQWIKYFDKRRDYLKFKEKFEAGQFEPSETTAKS

Compound in the first experiment: CCCCN(Cc1ccc(C(=O)NO)cc1)C(=O)Nc1ccccc1 [Nexturastat A]
Nature of the experiment: log2 fold change, soluble protein after heating vs DMSO (PISA); higher = thermal stabilisation; K562 cells, 10 uM, 30 min; active = over 0.2 and 3.5 SD of the protein, either way, in both replicates (recomputed). Put shortly:
(§1)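 K562 cells (2×10^6 cells/mL) were treated with 10 μM compound for 30 min, and aliquots were heated for 3 min over 48°C-58°C. Pooled aliquots were extracted in PBS with 0.5% NP-40 at 4°C, and the supernatant after 21,000xg for 90 min was measured by TMTpro 16plex LC-MS/MS with channel sums equalised. Reported thermal stability, relative to control samples and from duplicates, is a log2 fold change.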
As to CCNB1 (UniProt P14635), the log2 fold change was 0.017.

CLSPN (UniProt Q9HAW4): the log2 fold change is 0.006.

Turning to CDK6 (UniProt Q00534), the log2 fold change is 0.032.

As for CCNK isoform 4 (UniProt O75909), the log2 fold change was 0.024.

C16orf58 (UniProt Q96GQ5): the log2 fold change is -0.049.

For CDC25B isoform 4 (UniProt P30305), the log2 fold change was -0.039.

Take CPQ (UniProt Q9Y646): the log2 fold change was -0.016.

As to CCDC57 (UniProt Q2TAC2), the log2 fold change is -0.049.

Regarding C9orf72 (UniProt Q96LT7), the log2 fold change was -0.102.

In the case of CASP3 (UniProt P42574), the log2 fold change was -0.025.

Take CLASP2 isoform 3 (UniProt O75122): the log2 fold change was -0.006.

For CCM2 isoform 2 (UniProt Q9BSQ5), the log2 fold change is 0.102.

Take CCDC9 (UniProt Q9Y3X0): the log2 fold change was 0.119.

Regarding CETN2 (UniProt P41208), the log2 fold change was -0.188.

For CKB (UniProt P12277), the log2 fold change was -0.032.

With CKS1B (UniProt P61024), the log2 fold change is -0.005.

As for CDC42BPA isoform 6 (UniProt Q5VT25), the log2 fold change was 0.123.

In the case of COX20 isoform 2 (UniProt Q5RI15), the log2 fold change was -0.038.

Consider CHKA (UniProt P35790), for which the log2 fold change was 0.036.

Turning to CNOT1 (UniProt A5YKK6), the log2 fold change was 0.062.

Take CHAMP1 (UniProt Q96JM3): the log2 fold change is 0.011.

Consider CHERP (UniProt Q8IWX8), for which the log2 fold change is -0.006.

For CERT isoform 3 (UniProt Q9Y5P4), the log2 fold change was -0.048.

For the target CNOT7 (UniProt Q9UIV1), the log2 fold change is 0.048.

Turning to CPT2 (UniProt P23786), the log2 fold change is -0.417.

Regarding COA6 isoform 2 (UniProt Q5JTJ3), the log2 fold change is 0.007.

For the target COMMD2 (UniProt Q86X83), the log2 fold change was 0.022.

Regarding CES2 isoform 4 (UniProt O00748), the log2 fold change was 0.058.

Regarding CA1 (UniProt P00915), the log2 fold change is -0.051.

As for CHD4 isoform 2 (UniProt Q14839), the log2 fold change is 0.087.

CD55 isoform 7 (UniProt P08174): the log2 fold change was 0.072.

For the target CLPTM1L (UniProt Q96KA5), the log2 fold change was -0.032.

On to CSE1L (UniProt P55060), for which the log2 fold change is -0.068.

Regarding C4A (UniProt P0C0L4), the log2 fold change is -0.008.

In the case of CDK16 isoform 2 (UniProt Q00536), the log2 fold change is -0.052.

For the target CLUH (UniProt O75153), the log2 fold change is -0.022.

Compound in a further experiment: CCCS(=O)(=O)Nc1ccc(F)c(C(=O)c2c[nH]c3ncc(-c4ccc(Cl)cc4)cc23)c1F [vemurafenib]
The description is as above. Put shortly:
as §1
Turning to CCNB1 (UniProt P14635), the log2 fold change was 0.03.

On to CLSPN (UniProt Q9HAW4), for which the log2 fold change is 0.041.

Turning to CDK6 (UniProt Q00534), the log2 fold change is 0.002.

Take CCNK isoform 4 (UniProt O75909): the log2 fold change is -0.088.

Consider C16orf58 (UniProt Q96GQ5), for which the log2 fold change was -0.007.

As to CDC25B isoform 4 (UniProt P30305), the log2 fold change is 0.054.

For CPQ (UniProt Q9Y646), the log2 fold change was 0.043.

On to CCDC57 (UniProt Q2TAC2), for which the log2 fold change was 0.

As to C9orf72 (UniProt Q96LT7), the log2 fold change is -0.139.

On to CASP3 (UniProt P42574), for which the log2 fold change is -0.009.

As for CLASP2 isoform 3 (UniProt O75122), the log2 fold change is 0.089.

In the case of CCM2 isoform 2 (UniProt Q9BSQ5), the log2 fold change was 0.008.

Take CCDC9 (UniProt Q9Y3X0): the log2 fold change is -0.007.

Consider CETN2 (UniProt P41208), for which the log2 fold change was -0.008.

CKB (UniProt P12277): the log2 fold change was 0.

On to CKS1B (UniProt P61024), for which the log2 fold change is 0.056.

For CDC42BPA isoform 6 (UniProt Q5VT25), the log2 fold change is 0.004.

Take COX20 isoform 2 (UniProt Q5RI15): the log2 fold change is -0.036.

For the target CHKA (UniProt P35790), the log2 fold change was -0.017.

As to CNOT1 (UniProt A5YKK6), the log2 fold change is 0.044.

For the target CHAMP1 (UniProt Q96JM3), the log2 fold change is -0.01.

With CHERP (UniProt Q8IWX8), the log2 fold change was 0.018.

In the case of CERT isoform 3 (UniProt Q9Y5P4), the log2 fold change was 0.101.

On to CNOT7 (UniProt Q9UIV1), for which the log2 fold change is -0.068.

In the case of CPT2 (UniProt P23786), the log2 fold change was 0.042.

In the case of COA6 isoform 2 (UniProt Q5JTJ3), the log2 fold change was -0.041.

Consider COMMD2 (UniProt Q86X83), for which the log2 fold change was 0.023.

Turning to CES2 isoform 4 (UniProt O00748), the log2 fold change is -0.029.

As for CA1 (UniProt P00915), the log2 fold change is 0.048.

Take CHD4 isoform 2 (UniProt Q14839): the log2 fold change is 0.068.

On to CD55 isoform 7 (UniProt P08174), for which the log2 fold change is -0.031.

In the case of CLPTM1L (UniProt Q96KA5), the log2 fold change was 0.045.

In the case of CSE1L (UniProt P55060), the log2 fold change is 0.029.

On to C4A (UniProt P0C0L4), for which the log2 fold change is 0.148.

For the target CDK16 isoform 2 (UniProt Q00536), the log2 fold change is -0.072.

CLUH (UniProt O75153): the log2 fold change is 0.047.

For the origin of these results see the supplement of paper PMC10849652.
